Only some compounds are listed: those with a hit (about 7.5% of all), similar ones and a draw of the others.
FLuc modulator: counter-screen for miR-21 project: firefly luciferase inhibitors or activators. AID 588342. actives 6.9% (n = 360,000). Potency, µM (doses to about 57.5 µM), without a hit: at the top dose activity change, negative = inhibition, usual class: inhibitors. purified FLuc, Km substrates, luminescence inhibition. P08659;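 further: plate controls were vehicle for no effect and reference inhibitor for full effect; nearly all actives have a fitted effect of over 55% in size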
Target sequence (P08659 whole entry, looked up): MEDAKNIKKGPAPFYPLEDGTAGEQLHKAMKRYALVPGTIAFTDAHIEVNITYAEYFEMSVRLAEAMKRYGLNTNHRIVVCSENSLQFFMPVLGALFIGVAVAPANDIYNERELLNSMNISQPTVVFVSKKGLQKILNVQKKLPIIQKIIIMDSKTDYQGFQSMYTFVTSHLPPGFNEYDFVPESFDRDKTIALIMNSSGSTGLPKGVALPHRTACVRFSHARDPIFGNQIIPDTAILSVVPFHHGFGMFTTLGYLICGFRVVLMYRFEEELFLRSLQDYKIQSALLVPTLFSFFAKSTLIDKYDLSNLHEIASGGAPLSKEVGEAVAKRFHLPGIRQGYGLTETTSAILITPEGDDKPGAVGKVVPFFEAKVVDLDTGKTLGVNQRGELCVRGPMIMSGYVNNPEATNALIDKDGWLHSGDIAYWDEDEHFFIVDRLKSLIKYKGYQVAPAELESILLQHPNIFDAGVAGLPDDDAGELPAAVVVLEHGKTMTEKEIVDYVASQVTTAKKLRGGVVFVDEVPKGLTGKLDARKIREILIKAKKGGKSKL
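Purified P. pyralis luciferase (10nM final) with 10uM D-luciferin and 10uM ATP (Km levels) in 50mM Tris acetate pH 7.5, 10mM Mg acetate, 0.01% Tween-20, 0.05% BSA; qHTS 6-point titration, ~60 µM downward; luminescence read.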
SMN2 splice up: enhancers of SMN2 splice variant expression; AID 1458; HEK293 SMN2-luciferase splicing reporter, luminescence, 30-36 h; Potency, µM (series often up to 46.1 µM), for inactives: at the top dose activity change, positive = activation, most hits filed as activators; actives 2.8% (n = 210,000); further: % of control where 0% means no effect; nearly all actives have a fitted effect of over 55% in size
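HEK293 cells carry an SMN2 minigene-luciferase reporter in which exon 7 inclusion puts luciferase in frame. Cells were seeded at 2000 cells/well, attached for 10-12 hours, then exposed to compounds for 30-36 hours at 37C before ONE-Glo luminescence.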
ELG1 genotoxic: induces genotoxicity in HEK293T cells with luciferase-tagged ELG1. HEK293T ELG1-luciferase reporter, luminescence, 16 h. Potency, µM (series often up to 46 µM), inactives show at the highest dose activity change, positive = activation, most hits filed as activators. actives 1.3% (n = 330,000); further: % of control where 0% means no effect; nearly all actives have a fitted effect of over 60% in size
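Step 1: seed 2,000 HEK293T ELG1-luciferase cells per well. Step 2: add compound or DMSO, incubate 16 hr at 37 °C. Step 3: ONE-Glo, 30 min at room temperature, read luminescence.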
Rab9 promoter act: Rab9 promoter activation; Potency, µM (top dose mostly 9.22 µM), for inactives: at the highest dose activation, negative = inhibition, hits mostly activators; actives 2.8% (n = 320,000); Huh7 Rab9 promoter-luciferase reporter, luminescence, 24 h; further: % of control where 0% means no effect; nearly all actives have a fitted effect of over 60% in size
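Luminescence from Amplite-detected luciferase (10 minutes, ambient) reports Rab9 promoter activation. Before that, stable Rab9-luciferase Huh7 cells (1500/well, reduced-serum OP-MEM I plus 10% FBS) were exposed to compound for 24 hours at 37C.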
Luc counter: Kinase-Glo luciferase inhibition (counter-screen); Q27757; Kinase-Glo luciferase, ATP luminescence, 8 min; Potency, µM (series often up to 38.3 µM), for inactives: top-dose activity change, negative = inhibition, actives largely listed as inhibitors; actives 0.28% (n = 200,000); AID 1379; further: on the % scale 0 is the no-effect control and ±100 the full control effect; nearly all actives have a fitted effect of over 60% in size
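Light output from Kinase-Glo luciferase with luciferin and 10 uM ATP in 50 mM imidazole pH 7.2, KCl, MgCl2, Tween 20, BSA; compound pin-delivered, 8-min ambient incubation, then luminescence read.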
NPC1 prom act: activators of NPC1 promoter | actives 2.4% (n = 320,000) | Potency, µM (highest dose often 9.22 µM), for the others: top-dose activation, usual class: activators | AID 485313 | Huh7 NPC1 promoter luciferase reporter, 24 h; further: % of control where 0% means no effect; nearly all actives have a fitted effect of over 60% in size
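Cells: Huh7 expressing luciferase under the NPC1 promoter, 1500/well. Seeded 2 h, compound added, incubated 24 h at 37 °C. Luciferase reagent, 10 min ambient, then luminescence.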
The depositor's hits bear a star; ? = inconclusive; / = no result shown; [ ] = remark or other dose. The call rests on the fitted dose curve; in most records, active means well fitted curve in the direction sought with a large enough effect; inconclusive means small, poorly fitted or top-dose-only effect, or another doubt; inactive means no such curve, though single readings can be large; an effect the other way counts as inactive or inconclusive. Potency means the concentration at half of the fitted maximal effect.

SMILES | FLuc modulator | SMN2 splice up | ELG1 genotoxic | Rab9 promoter act | Luc counter | NPC1 prom act
CCOC(=O)c1ccc(Nc2ncnc3nc[nH]c23)cc1 | ? | 10µM* | ? | ? | -7% | ?
O=C(CCCOc1ccccc1)Nc1nc2ccccc2[nH]1 | 11µM* | / | ? | ? | -1% | ?
Cc1ccc(-c2nnc(-c3ccc4ccccc4c3)o2)cc1 | / | ? | / | / | -6%[7.66 µM] | /
COc1ccc(C(=O)N/N=C(/C)c2cccc(NC(=O)c3ccncc3)c2)cc1OC | ? | / | -4% | -2% | / | 2%
CCN(CC(=O)Nc1ccc2c(c1)OCCO2)C(=O)c1ccc(Cl)cc1Cl | 7.6µM* | / | ? | 1.4µM* | / | 4µM*
O=C(CSc1nc2ccccc2o1)Nc1nc(-c2ccccc2)cs1 | 21µM* | ? | ? | 2% | -3% | 15%
Cc1c(NC(=S)NC(NC(=O)C(C)(C)C)C(Cl)(Cl)Cl)c(=O)n(-c2ccccc2)n1C (stereo not drawn) | 0% | 0% | 2% | -4% | 0% | -2%
CN(C)c1ccc(/C=C/C(=O)c2ccccc2)cc1[N+](=O)[O-] | 1.2µM* | -108% | 0% | 2.5µM* | -15% | 3.5µM*
O=C(CSc1nnc(-c2ccccn2)o1)Nc1cccc(Cl)c1 | / | / | 6% | 2.2µM* | / | ?
O=C(NCc1cccc(C(F)(F)F)c1)N1CCN(C(=O)c2ccccc2)CC1 | / | / | 12% | / | / | /
O=C(CCNC(=O)c1ccc(Br)cc1)Nc1ccc(S(=O)(=O)N2CCOCC2)cc1 | / | / | 1% | / | / | /
COCC(C)NC(=O)c1cc(-c2cccc(OC)c2)on1 (stereo not drawn) | ? | ? | ? | 2.2µM* | -5% | ?
CN(C)c1ccc(N=NS(=O)(=O)O)cc1 | / | 19% | / | / | / | /
Cc1ccc(NN=C2c3ccccc3-c3ccccc32)cc1 | 15µM* | 27% | ? | ? | -1% | ?
Cc1c(NC(=O)C(C)OC(=O)/C=C/c2ccccc2)c(=O)n(-c2ccccc2)n1C (stereo not drawn) | 5% | -13% | -3% | 3% | 3% | -7%
O=C(O)C1(c2ccccc2)CCN(S(=O)(=O)c2ccc(F)c(F)c2)CC1 | 1% | / | 0% | -2% | / | -2%
CSc1ncccc1C(=O)N1CCCC(N2CCN(c3ccccc3F)CC2)C1 (stereo not drawn) | 0% | / | -8% | 8% | / | -4%
CCCOc1ccc(C(=O)Nc2ccc3c(c2)OCCO3)cc1 | 1.2µM* | / | 2.9µM* | 0.56µM* | / | 0.35µM*
COc1cccc(-c2cc(C(=O)N3CCCCC3C)no2)c1 (stereo not drawn) | 8.5µM* | 18µM* | 9.2µM* | 2.2µM* | 2% | 1.6µM*
O=c1cc(CN2CCN(c3cccc(C(F)(F)F)c3)CC2)nc2sccn12 | 0% | / | -8% | -3% | / | 0%
COc1ccc(NC(=O)c2ccc(N3CCOCC3)nc2)cc1 | 1% | / | -1% | 6% | / | 2%
Nn1c(Cc2ccccc2)nc2sc3c(c2c1=O)CCC3 | 0% | / | -7% | 1% | / | -3%
Cc1ccc(C(=O)Nc2ncc(Cc3ccccc3)s2)o1 | 0.95µM* | / | ? | 3.2µM* | / | 1.4µM*
Cc1[nH]n(-c2ccccc2)c(=O)c1N=Nc1ccc(C(N)=O)cc1 | ? | / | 0% | 0% | / | 0%
O=S1(=O)N=C(N=Nc2c(O)[nH]c3ccccc23)c2ccccc21 | ? | -16% | -4% | 1% | -5% | -4%
Cc1ccc(NC(=O)C2C3C=CC4(O3)C2C(=O)N(CCCN2CCCC(C)C2)C4C(=O)NC2CCCCC2)cc1 (stereo not drawn) | 0% | / | 0% | 6% | / | 4%
Cc1ccc(-n2nnnc2CNC(=O)c2ccccc2F)cc1C | -1% | / | / | / | / | /
COCCCNC(=O)c1ccc2c3c(onc13)-c1ccccc1C2=O | 6µM* | / | -11% | 0.71µM* | / | 3.2µM*
